Screens deposited in PubChem by National Center for Advancing Translational Sciences (NCATS).
ELG1 genotoxic: qHTS screen for small molecules that induce genotoxicity in human embryonic kidney (HEK293T) cells expressing luciferase-tagged ELG1; Potency, µM (doses to about 46 µM), most hits filed as activators; 330,000 tested, 1.3% active; HEK293T ELG1-luciferase reporter, luminescence, 16 h; also: nearly all actives have a fitted effect of over 60% in size
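Luminescence read-out: rising ELG1-luciferase signal, reflecting elevated ELG1 protein under genetic stress, flags genotoxic compounds. Cells were treated for 16 hr at 37 °C before ONE-Glo detection.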
Luc counter: Counterscreen for Luciferase (Kinase-Glo TM) Inhibition | Luciferin 4-monooxygenase (Photuris pensylvanica), Q27757 | Kinase-Glo luciferase, ATP luminescence, 8 min | Potency, µM (top dose mostly 38.3 µM), most hits filed as inhibitors | 200,000 tested, 0.28% active | AID 1379, 2008; also: nearly all actives have a fitted effect of over 60% in size
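Kinase-Glo luciferase light output from ATP and luciferin was measured with 10 uM ATP, within the enzyme's linear range. Buffer: 50 mM imidazole pH 7.2, 50 mM KCl, 7 mM MgCl2, 0.01% Tween 20, 0.05% BSA; luminescence read after 8 min at ambient temperature.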
SMN2 splice up: qHTS Assay for Enhancers of SMN2 Splice Variant Expression | HEK293 SMN2-luciferase splicing reporter, luminescence, 30-36 h | Potency, µM (top dose mostly 46.1 µM), most hits filed as activators | 210,000 tested, 2.8% active | AID 1458, 2008; also: nearly all actives have a fitted effect of over 55% in size
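qHTS luciferase splicing reporter: luminescence rises when SMN2 exon 7 is included in transfected HEK293 cells. Compound exposure lasted 30-36 h at 37C, with 4.5 mM final sodium butyrate as control, followed by a ONE-Glo read.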
FLuc counter: qHTS profiling assay for firefly luciferase inhibitor/activator using purifed enzyme and Km concentrations of substrates (counterscreen for miR-21 project). purified FLuc, Km substrates, luminescence inhibition. Potency, µM (series often up to 57.5 µM), hits mostly inhibitors. 360,000 tested, 6.9% active. AID 588342, 2011; also: nearly all actives have a fitted effect of over 55% in size
Target sequence (P08659 whole entry, looked up): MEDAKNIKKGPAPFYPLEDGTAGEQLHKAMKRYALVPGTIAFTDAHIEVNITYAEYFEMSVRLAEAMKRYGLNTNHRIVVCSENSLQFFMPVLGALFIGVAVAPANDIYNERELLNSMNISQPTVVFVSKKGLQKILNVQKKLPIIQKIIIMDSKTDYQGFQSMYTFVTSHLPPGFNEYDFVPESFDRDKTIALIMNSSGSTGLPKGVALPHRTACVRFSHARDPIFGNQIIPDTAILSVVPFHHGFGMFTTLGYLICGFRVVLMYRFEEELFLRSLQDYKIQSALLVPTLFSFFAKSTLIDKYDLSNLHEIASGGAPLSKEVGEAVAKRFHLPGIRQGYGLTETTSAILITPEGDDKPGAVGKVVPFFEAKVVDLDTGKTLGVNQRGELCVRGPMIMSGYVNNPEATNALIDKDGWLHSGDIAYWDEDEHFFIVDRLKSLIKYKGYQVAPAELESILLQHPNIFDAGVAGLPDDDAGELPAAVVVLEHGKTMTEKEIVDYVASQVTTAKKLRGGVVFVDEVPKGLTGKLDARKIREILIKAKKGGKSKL
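Biochemical qHTS of compounds, final roughly 60 µM downward over six points, against 10 nM purified firefly luciferase using Km concentrations of substrates (10 uM D-luciferin, 10 uM ATP) in Tris acetate pH 7.5 buffer; luminescence output.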
Rab9 prom act: qHTS Assay for Rab9 Promoter Activators | Potency, µM (doses to about 9.22 µM), actives largely listed as activators | 320,000 tested, 2.8% active | Huh7 Rab9 promoter-luciferase reporter, luminescence, 24 h; also: nearly all actives have a fitted effect of over 60% in size
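Steps: seed 1500 Huh7 Rab9-luc cells per well, rest 2 h at 37 °C; add compound in DMSO; incubate 24 h; add luciferase reagent, 10 min ambient; read luminescence.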
NPC1 promoter act: qHTS Assay for NPC1 Promoter Activators | Huh7 NPC1 promoter luciferase reporter, 24 h | Potency, µM (highest dose often 9.22 µM), hits mostly activators | 320,000 tested, 2.4% active; also: nearly all actives have a fitted effect of over 60% in size
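Cells: Huh7 expressing luciferase under the NPC1 promoter, 1500/well. Seeded 2 h, compound added, incubated 24 h at 37 °C. Luciferase reagent, 10 min ambient, then luminescence.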
Large screens that a line does not name were inactive. This is a sample that favours compounds with a hit; in the whole collection about 7.5% have one here. Calls follow the shape of the dose curve; as a rule, active = well fitted curve in the direction sought with a large enough effect; inconclusive = small, poorly fitted or top-dose-only effect, or another doubt; inactive = no such curve, though single readings can be large; an effect the other way counts as inactive or inconclusive.

O=C(Nc1ccc(F)cc1)NC1CCN(Cc2ccccc2)CC1	none
C[C@@H]1CCC2[C@](C)(CO)[C@@H](O)CC[C@]2(C)[C@@]12C[C@](CO)(CC(=O)O)CO2 (stereo not given in full)	none (no result: Luc counter, SMN2 splice up)
C/C(=N\NC(=O)c1cccs1)c1ccc2ccccc2c1	Rab9 prom act inconclusive, NPC1 promoter act inconclusive (no result: Luc counter, SMN2 splice up)
COc1cc2c(cc1OC)C(c1ccccc1)CN(C)CC2 (stereo not given)	none (no result: ELG1 genotoxic, FLuc counter, Rab9 prom act, NPC1 promoter act)
COC(=O)c1ccc(NC(=O)CN(Cc2ccccc2)S(=O)(=O)c2ccc(Cl)cc2)cc1	none (no result: ELG1 genotoxic, Luc counter, Rab9 prom act, NPC1 promoter act)
Nc1ccc(-c2nc3c(Cl)c(N)ccc3[nH]2)cc1	SMN2 splice up inconclusive, FLuc counter 12µM, Rab9 prom act inconclusive, NPC1 promoter act inconclusive
CCc1ccccc1NC(=O)Cn1c(C(=O)OC)cc2oc(C)cc21	none (no result: ELG1 genotoxic, Luc counter, Rab9 prom act, NPC1 promoter act)
COc1cc(CNn2cnnc2)ccc1OCC(=O)NC1CCCCC1	none
Cc1c2ccccc2nc2c(F)c(N(C)C)c(F)c(F)c12	ELG1 genotoxic inconclusive, SMN2 splice up inconclusive, FLuc counter 9.53µM, Rab9 prom act inconclusive
COc1ccc(-c2nc(C(=O)O)cs2)cc1OC	FLuc counter inconclusive
COc1ccccc1C(=O)NCCC(=O)NC1CCC(C)CC1 (stereo not given)	ELG1 genotoxic inconclusive, FLuc counter 13µM, Rab9 prom act 4µM, NPC1 promoter act inconclusive (no result: Luc counter, SMN2 splice up)
O=C1/C(=C/c2cccc([N+](=O)[O-])c2)CCc2ccccc21	FLuc counter 9.53µM
CC(C)(CO)NC(=O)c1ccc2c(c1)C(=O)c1ccccc1-2	ELG1 genotoxic 23µM, FLuc counter 19µM, Rab9 prom act inconclusive, NPC1 promoter act 2.5µM (no result: Luc counter, SMN2 splice up)
C/C(=N\NC(=O)CCCOc1ccc(Cl)cc1C)c1ccc(C)o1	none
CC12CCC3c4ccc(OCc5ccccc5)cc4CCC3C1CC(O)C2O (stereo not given)	none (no result: ELG1 genotoxic, FLuc counter, Rab9 prom act, NPC1 promoter act)
Nc1ncnc2c1ncn2Cc1ccccc1	none
CC(=O)Cn1nnc2sc3c(c2c1=O)CCC(C(C)(C)C)C3 (stereo not given)	FLuc counter 21µM, Rab9 prom act 2.8µM, NPC1 promoter act 3.5µM
CCC(CC)C(=O)N1CC(=O)Nc2ccc(F)cc2C1c1ccc(F)cc1 (stereo not given)	none (no result: Luc counter, SMN2 splice up)
O=C(CCCOc1ccc(Cl)cc1Cl)Nc1ccncc1	FLuc counter 23.9µM
CN(Cc1ccccc1)c1nnc(NC(=O)Nc2cccc(Br)c2)s1	none (no result: ELG1 genotoxic, Luc counter, SMN2 splice up, Rab9 prom act, NPC1 promoter act)
CC(=O)N1CCN(C(=O)c2ccc3oc(CCCc4ccccc4)nc3c2)CC1	none (no result: Luc counter, SMN2 splice up)
Cc1cccc(-n2cc(-c3ccccc3)c3c(NC(C)C)ncnc32)c1	none (no result: ELG1 genotoxic, Luc counter, SMN2 splice up, Rab9 prom act, NPC1 promoter act)
Cc1cccc(/C=N/N2CCN(c3ccccc3)CC2)c1	ELG1 genotoxic inconclusive, SMN2 splice up 18µM, FLuc counter 7.6µM, Rab9 prom act inconclusive, NPC1 promoter act inconclusive
Cc1ccc(/C=N\NC(=O)c2ccc3c(c2)OCO3)o1	ELG1 genotoxic inconclusive, FLuc counter 23.9µM, Rab9 prom act inconclusive, NPC1 promoter act inconclusive (no result: Luc counter, SMN2 splice up)
Fc1cccc(Cl)c1Cn1c(-c2cccs2)nc2ccccc21	none (no result: ELG1 genotoxic, Luc counter, Rab9 prom act, NPC1 promoter act)
O=C(N/N=C/c1ccc(Cl)cc1)c1n[nH]c2c1CCCC2	ELG1 genotoxic 8.2µM, FLuc counter inconclusive, NPC1 promoter act inconclusive (no result: Luc counter, SMN2 splice up)
COc1ccccc1-c1noc(Cn2cc(S(=O)(=O)N3CCCC3)ccc2=O)n1	none (no result: Luc counter, SMN2 splice up)
CCOc1ccc(CNC(=O)c2sc3ncnc(N(C)C4CCCCC4)c3c2C)cc1	none (no result: ELG1 genotoxic, Luc counter, SMN2 splice up, Rab9 prom act, NPC1 promoter act)
c1ccc(-c2nnsc2Sc2ccccn2)cc1	FLuc counter 17µM
C/C(=N\NC(=O)c1ccccc1O)c1cccs1	ELG1 genotoxic inconclusive, Luc counter 11.2µM, SMN2 splice up 3.55µM, FLuc counter 7.57µM, Rab9 prom act 0.562µM, NPC1 promoter act 0.562µM
Cc1cc(C)cc(NC(=O)COC(=O)COc2ccc(N(C)S(=O)(=O)c3cccs3)cc2)c1	none (no result: Luc counter, SMN2 splice up, FLuc counter, Rab9 prom act, NPC1 promoter act)
CN(C)c1ccc(N=Nc2ccccc2C(=O)OCC(=O)NCC2CCCCC2)cc1	FLuc counter 4.8µM
